Test systems include SK-MEL-2 melanoma; EKVX NSCLC; SN12C renal; UO-31 renal; TK-10 renal; ACHN renal; CAKI-1 renal; A498 renal; CCRF-CEM leukemia; MOLT-4 leukemia; SR leukemia; RPMI-8226 leukemia; OVCAR-8 ovarian; OVCAR-5 ovarian; OVCAR-4 ovarian; SK-OV-3 ovarian; IGROV1 ovarian; OVCAR-3 ovarian; HS 578T breast; NCI/ADR-RES ovarian.
Assay in all cases: NCI-60 one-dose screen, 48 h (100 = growth as untreated, 0 = no growth, -100 = all killed)
Holding throughout (conditions): 10 µM unless noted

Structures are written as SMILES. The panel holds about 83,000 compounds, 20% with a hit somewhere; the sample as a whole holds those more often.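 Single-concentration screen, 48 h exposure, 96-well plates. Endpoint: percent growth. Below 10 = active.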 Values without a mark were called inactive. The source made the active and inactive calls.

In the case of `O=C(OCc1ccc2c(Br)cc(Br)c(O)c2n1)N1CCN(C(=O)c2cc3ccccc3[nH]2)CC1`, the growth with SK-MEL-2 melanoma was 44.8%; in the experiment with EKVX NSCLC, 29.9%; in the experiment with SN12C renal, 31.3%; in the experiment on UO-31 renal, 12.8%; in the experiment with TK-10 renal it was 47.5%; in the experiment on ACHN renal it was 14.4%. The growth is 23% in the experiment on CAKI-1 renal; 20.3% in the experiment with A498 renal; 21.2% in the experiment with CCRF-CEM leukemia; 35.5% in the experiment with MOLT-4 leukemia; 31.3% with SR leukemia; 34.3% in the experiment with RPMI-8226 leukemia. Moreover, the growth is 25.5% in the experiment on OVCAR-8 ovarian; 54.3% with OVCAR-5 ovarian; 26% with OVCAR-4 ovarian; 40.1% with SK-OV-3 ovarian; 31.5% in the experiment with IGROV1 ovarian; 31.3% in the experiment on OVCAR-3 ovarian. Besides, the growth in the experiment on HS 578T breast was 48.2%; in the experiment on NCI/ADR-RES ovarian it was 7.07% (active).
Consider `Cc1c(N2CCCCC2)[nH]c2ccccc12`, for which the growth is 119% with SK-MEL-2 melanoma; 117% in the experiment with EKVX NSCLC; 98.4% in the experiment on SN12C renal; 125% in the experiment with UO-31 renal; 121% in the experiment on TK-10 renal; 115% in the experiment with ACHN renal. Also, the growth in the experiment with CAKI-1 renal is 101%; in the experiment with A498 renal it was 123%; in the experiment on CCRF-CEM leukemia, 55.1%; in the experiment on MOLT-4 leukemia, 110%; in the experiment on SR leukemia it was 119%; with RPMI-8226 leukemia, 62.6%. Besides, the growth in the experiment with OVCAR-8 ovarian is 105%; with OVCAR-5 ovarian it was 124%; in the experiment on OVCAR-4 ovarian it was 142%; with SK-OV-3 ovarian, 118%; in the experiment with IGROV1 ovarian it was 136%; in the experiment on OVCAR-3 ovarian, 125%. Besides, the figures for the growth with HS 578T breast and in the experiment with NCI/ADR-RES ovarian were 96.2% and 107%, respectively.
Take `N#CSCc1cc(Cl)c(CSC#N)cc1Cl`: the growth in the experiment with SK-MEL-2 melanoma is 96.5%; in the experiment on EKVX NSCLC, 104%; with SN12C renal, 41.5%; in the experiment on UO-31 renal, 41.9%; in the experiment with TK-10 renal, 94%; in the experiment with ACHN renal it was 45.3%. The growth with CAKI-1 renal is 38.3%; in the experiment on A498 renal, 104%; in the experiment on CCRF-CEM leukemia, 2.13% (active); in the experiment with MOLT-4 leukemia it was 17.7%; in the experiment with SR leukemia, 10.8%; in the experiment with RPMI-8226 leukemia, 48.6%. Besides, the growth with OVCAR-8 ovarian is 94.9%; in the experiment on OVCAR-5 ovarian it was 82.9%; in the experiment with OVCAR-4 ovarian, 80.5%; with SK-OV-3 ovarian, 101%; in the experiment on IGROV1 ovarian, 84.7%; in the experiment with OVCAR-3 ovarian, 71.3%. Also, the growth was 82.3% in the experiment with HS 578T breast and 84.5% with NCI/ADR-RES ovarian.
For `CS(=O)(=O)c1cccc(Nc2ncc3cc(-c4ccccc4Cl)ccc3n2)c1`, the growth with SK-MEL-2 melanoma is -25.6% (active); in the experiment on EKVX NSCLC, 23.9%; with SN12C renal, 11%; in the experiment with UO-31 renal, -3.98% (active); with TK-10 renal, 19.5%; in the experiment on ACHN renal it was 2.93% (active). Further, the growth with CAKI-1 renal was 9.3% (active); with A498 renal, 5.57% (active); in the experiment on CCRF-CEM leukemia it was 9.21% (active); in the experiment with MOLT-4 leukemia it was 5.83% (active); with SR leukemia, 0.145% (active); with RPMI-8226 leukemia it was 1.72% (active). The growth in the experiment with OVCAR-8 ovarian is 11.3%; with OVCAR-5 ovarian, 32.2%; in the experiment with OVCAR-4 ovarian it was 39%; in the experiment with SK-OV-3 ovarian it was -2.26% (active); with IGROV1 ovarian, 4.09% (active); in the experiment on OVCAR-3 ovarian, 22.1%. Moreover, the growth is 3.45% (active) in the experiment with HS 578T breast and -1.15% (active) in the experiment with NCI/ADR-RES ovarian.
Turning to `CC(C)C(=O)Nc1ncc(C(=O)NCCN(Cc2ccccc2)C(=O)c2ccc(S(=O)(=O)Nc3ccccc3)cc2)s1`, the growth was 97.8% in the experiment with SK-MEL-2 melanoma; 97.6% with EKVX NSCLC; 91.4% in the experiment on SN12C renal; 80.2% in the experiment on UO-31 renal; 100% in the experiment with TK-10 renal; 101% with ACHN renal. Also, the growth in the experiment with CAKI-1 renal is 92.4%; in the experiment with A498 renal it was 87.7%; with CCRF-CEM leukemia it was 96.2%; in the experiment on MOLT-4 leukemia, 75.1%; in the experiment on SR leukemia, 100%; with RPMI-8226 leukemia, 97.6%. Also, the growth in the experiment on OVCAR-8 ovarian is 102%; in the experiment with OVCAR-5 ovarian, 97.7%; in the experiment with OVCAR-4 ovarian, 112%; with SK-OV-3 ovarian, 110%; in the experiment on IGROV1 ovarian it was 105%; with OVCAR-3 ovarian, 106%. Also, the values for the growth in the experiment on HS 578T breast and in the experiment with NCI/ADR-RES ovarian were 87.1% and 101%, respectively.
For `CCN(CC)CCCNc1cc(OC)cc2cccnc12`, the growth in the experiment with SK-MEL-2 melanoma was 109%; with EKVX NSCLC, 107%; in the experiment with SN12C renal, 97.7%; in the experiment on UO-31 renal it was 91.6%; with TK-10 renal, 109%; with ACHN renal it was 110%. For the same molecule, the growth is 103% in the experiment with CAKI-1 renal; 81.5% with A498 renal; 114% in the experiment with CCRF-CEM leukemia; 104% with MOLT-4 leukemia; 100% with SR leukemia; 97.4% in the experiment on RPMI-8226 leukemia. For the same molecule, the growth with OVCAR-8 ovarian is 101%; in the experiment on OVCAR-5 ovarian, 117%; with OVCAR-4 ovarian it was 51.4%; in the experiment with SK-OV-3 ovarian, 112%; with IGROV1 ovarian, 106%; with OVCAR-3 ovarian, 79.2%. Besides, the growth with HS 578T breast is 109%; in the experiment on NCI/ADR-RES ovarian, 108%.
Consider `COC(=O)c1cc(-c2ccc(OC)c(OC)c2)[nH]c1N/N=C/c1c(Cl)cccc1Cl`, for which the growth with SK-MEL-2 melanoma is 53.6%; with EKVX NSCLC it was 39.9%; in the experiment on SN12C renal it was 59.1%; with UO-31 renal, 52.4%; in the experiment with TK-10 renal, 57.2%; in the experiment with ACHN renal, 54.4%. The growth with CAKI-1 renal is 6.72% (active); in the experiment with A498 renal it was 27.6%; in the experiment on CCRF-CEM leukemia, 19.7%; with MOLT-4 leukemia, 39.4%; in the experiment on SR leukemia it was 12.1%; in the experiment on RPMI-8226 leukemia, 24.1%. Also, the growth with OVCAR-8 ovarian is 41.1%; in the experiment on OVCAR-5 ovarian it was 49.4%; in the experiment on OVCAR-4 ovarian it was 69.3%; in the experiment on SK-OV-3 ovarian, 42.2%; in the experiment on IGROV1 ovarian it was 42.4%; with OVCAR-3 ovarian, -19.2% (active). For the same molecule, the results for the growth with HS 578T breast and with NCI/ADR-RES ovarian were 14.3% and 26.8%, respectively.
On to `CCOC(=O)CC1CSC(N/N=C/c2ccc(O)cc2)=N1` (stereo not given), for which the growth in the experiment on SK-MEL-2 melanoma is 95.1%; in the experiment with EKVX NSCLC, 103%; with SN12C renal, 105%; in the experiment on UO-31 renal, 89.7%; in the experiment on TK-10 renal, 91.5%; in the experiment on ACHN renal, 105%. The growth was 94.6% in the experiment with CAKI-1 renal; 108% in the experiment with A498 renal; 115% with CCRF-CEM leukemia; 107% with MOLT-4 leukemia; 98.5% in the experiment with SR leukemia; 104% with RPMI-8226 leukemia. Also, the growth in the experiment on OVCAR-8 ovarian is 103%; in the experiment with OVCAR-5 ovarian it was 100%; in the experiment with OVCAR-4 ovarian, 108%; in the experiment with SK-OV-3 ovarian it was 88.8%; in the experiment with IGROV1 ovarian, 97.3%; in the experiment with OVCAR-3 ovarian it was 110%. Further, the growth was 104% in the experiment on HS 578T breast and 108% with NCI/ADR-RES ovarian.
